Assay outcomes from PubChem BioAssay.
A selection: hits, their analogues and other compounds. The true share with any hit is near 12%.
OTUD3 inh: human OTUD3 deubiquitinase inhibition; Q5T2D3; purified OTUD3, Ub-rhodamine fluorescence, 2 h; inhibition, % at 25 µM; actives 0.7% (n = 47,000); AID 1645858
USP17 block: blocks human USP17 ubiquitin-rhodamine cleavage; A8MUK1; purified USP17, Ub-rhodamine cleavage fluorescence, 3 h; inhibition, % at 50 µM; actives 6.5% (n = 47,000)
USP30 inh: blocks human USP30 ubiquitin-rhodamine cleavage. Q70CQ3. purified USP30, Ub-rhodamine cleavage fluorescence. inhibition, % at 25 µM. actives 5.3% (n = 47,000)
Target sequence (Q70CQ3 whole entry, looked up): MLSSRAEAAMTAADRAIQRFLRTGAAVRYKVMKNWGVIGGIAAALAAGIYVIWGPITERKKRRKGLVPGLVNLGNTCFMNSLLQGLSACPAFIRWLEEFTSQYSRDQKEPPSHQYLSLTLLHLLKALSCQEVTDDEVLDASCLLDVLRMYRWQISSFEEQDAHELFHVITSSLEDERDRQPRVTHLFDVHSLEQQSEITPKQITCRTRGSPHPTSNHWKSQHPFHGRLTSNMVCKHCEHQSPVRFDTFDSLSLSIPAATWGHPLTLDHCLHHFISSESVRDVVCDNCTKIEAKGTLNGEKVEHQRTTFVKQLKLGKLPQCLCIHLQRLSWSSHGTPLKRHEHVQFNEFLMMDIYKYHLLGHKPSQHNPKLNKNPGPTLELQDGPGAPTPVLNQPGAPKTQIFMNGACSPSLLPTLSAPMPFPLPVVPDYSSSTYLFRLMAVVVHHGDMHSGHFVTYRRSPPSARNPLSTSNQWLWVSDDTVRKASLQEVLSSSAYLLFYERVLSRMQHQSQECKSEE
USP28 inh: blocks human USP28 ubiquitin-rhodamine cleavage; Q96RU2; purified USP28, Ub-rhodamine cleavage fluorescence, 30 min; inhibition, % at 25 µM; actives 3% (n = 47,000)
The depositor's hits bear a star; nt = no result shown. Cut-off read from the data, not from the text of the source: active = inhibition above about 30%; inactive = the rest.

SMILES | OTUD3 inh | USP17 block | USP30 inh | USP28 inh
COc1ccc2oc(C(=O)Nc3ccc4ccccc4n3)c(C)c2c1 | -5 | 32* | -76 | -11
COc1ccc(CCNC(=O)[C@H](C)NC(=O)N2CCn3c2nc2ccccc23)cc1OC | 7 | 20 | 30* | 19
Cc1ccc(S(=O)(=O)N(C)c2nc3nc(C)c(Cl)c(C)n3n2)cc1 | 10 | 18 | 3 | 13
c1cc(-c2noc(C3CCCO3)n2)ccc1-c1csc(C2CC2)n1 (stereo unspecified) | 5 | 3 | -27 | 40*
CCCc1noc(-c2cccnc2N2CCCN(C(=O)C3CC3)CC2)n1 | 14 | 11 | 2 | 8
COc1ccc(-c2cc3nc([C@H](C)NC(=O)CC4CCCC4)nn3cn2)cc1 | 17 | 18 | 8 | 0
COc1ccc(CCNC(=O)[C@H](CCSC)NC(=O)N2CCn3c2nc2ccccc23)cc1OC | 26 | 35* | 75* | 21
Cc1nc(C2CCCN(Cc3ncc[nH]3)C2)nc2c1CCC(=O)N2Cc1ccccc1 (stereo unspecified) | -7 | -12 | -14 | -3
CC(C)N1CC[C@H]2O[C@@H](C(=O)NCc3ccco3)CC[C@H]21 | -4 | -19 | -17 | -7
COc1ccc(C2NC(=O)NC(C)=C2C(=O)OC2CCCC2)cc1OC (stereo unspecified) | -4 | 0 | -1 | -1
Cc1cc(NC(=O)Cn2cnc3c(oc4ccccc43)c2=O)no1 | 1 | 72* | nt | nt
CC(=O)Nc1ccc(C2C3=C(CC(C)(C)CC3=O)Nc3onc(C)c32)cc1 (stereo unspecified) | 11 | 7 | 19 | 6
CC(=O)[C@H]1c2c(c(O)c3c(O)cccc3c2-c2c3c(c(O)c4c(O)cccc24)C(=O)C[C@](C)(O)[C@H]3C(C)=O)C(=O)C[C@]1(C)O | 30 | 78* | -20 | 30
O=C(NCc1ccc2c(c1)OCO2)c1[nH]nc2c1CCc1ccccc1-2 | 7 | 60* | 57* | 24
NS(=O)(=O)c1cc(C(=O)NCC2(c3ccccc3)CCC2)ccc1Cl | -8 | -15 | -3 | -5
COc1cccc(N2C(=O)N(CC(=O)NCc3ccc(Cl)cc3)c3ccccc3S2(=O)=O)c1 | 11 | 79* | 43* | 5
O=C(Nc1ccncc1)c1cn(Cc2ccccc2)cc2c(=O)n(-c3ccccc3)nc1-2 | 10 | 24 | 50* | 16
COc1ccc2c(C)c(CC(=O)N3CCC[C@H]3C(=O)O)c(=O)oc2c1C | 32* | 19 | 20 | 12
COCCn1cnc2c(-c3ccccc3)cn(CC(=O)Nc3ccc4c(c3)OCO4)c2c1=O | -6 | 40* | 1 | -7
CCOc1ccccc1-c1nn2c(-c3cccnc3)nnc2s1 | -6 | 0 | -2 | -1
CCCOC(=O)c1ccc(NC(=O)c2cccc(S(=O)(=O)N(C)c3ccc(OC)cc3)c2)cc1 | -13 | -2 | -22 | 3
Cc1ccc(C(=O)NCC(=O)Nc2nc3ccccc3[nH]2)cc1 | -5 | 42* | -3 | 4
O=C(c1ccco1)N(c1ccc(Oc2ccccc2)cc1)c1nc2ccccc2s1 | 6 | 45* | 16 | 0
COc1ccccc1-c1nc(Cn2nnc(C(=O)Nc3cc(C)cc(C)c3)c2N)c(C)o1 | -9 | 66* | 35* | 0
Cc1c[nH]c(=O)[nH]c1=O | 2 | 0 | 19 | 5
SMILES | OTUD3 inh | USP17 block | USP30 inh | USP28 inh
CSc1nc2nc(C)c(C/C=C/c3ccccc3)c(=O)n2[nH]1 | 25 | nt | 40* | 14
Cc1ccc(-n2ncc(C(=O)NC3CCN(Cc4ccccc4)CC3)c2C2CCNCC2)cc1 | -43 | -98 | -200 | -62
COc1ccc(CCC(=O)Nc2ncc(C)s2)cc1OC | 12 | 25 | 0 | 54*
Cn1c(=O)c2c(ncn2CC(=O)NC2CCCc3ccccc32)n(C)c1=O (stereo unspecified) | 7 | 13 | 17 | 82*
CCN1C(=O)COc2cc(-c3noc(C(=O)NCc4ccccn4)n3)ccc21 | 2 | 8 | 24 | 1
O=c1[nH]c(C2CCN(S(=O)(=O)c3ccc(S(=O)(=O)NC4CCCCC4)cc3)CC2)nc2c1nnn2Cc1ccc(F)cc1 | 14 | 47* | 40* | 44*
Cc1ccc2nc(NC(=O)CSc3nnc(-c4ccncc4)n3C3CC3)sc2c1 | -12 | 57* | -25 | -4
Cn1c(N2CCCCCC2)nc2c1c(=O)n(Cc1ccc(Cl)cc1)c(=O)n2C | 9 | 2 | 39* | 11
Cc1nnc2c(NC(=O)c3cc(F)ccc3F)cccn12 | 10 | 14 | 2 | 6
CC(=O)Nc1ccc(SCc2nnc(-c3ccccc3)o2)cc1 | -5 | -7 | -2 | 45*
Cc1ccc(C)c(NC(=O)CCc2c(C)nn(-c3cc(N4CCCC4)ncn3)c2C)c1 | 24 | 22 | 28 | 12
CC1NC(=O)C(CC(N)=O)NC(=O)C(C(C)O)NC(=O)C(C(C)C)NC(=O)C(C(C)C)NC(=O)C(NC(=O)CC(O)CCCCCCCCCCCCN=C(N)N)C(C)OC1=O (stereo unspecified) | 83* | 70* | 90* | 84*
O=C(NCc1ccccc1)c1ccc(SCCN2CCCCC2)nc1 | 0 | 0 | -14 | 1
O=C1c2c(O)ccc(O)c2C2(Oc3cccc4cccc(c34)O2)C2OC12 (stereo unspecified) | 68* | 97* | 89* | 72*
O=C(NC1CCCCCC1)C(Cc1ccccc1)NS(=O)(=O)c1ccc2c(c1)OCCO2 (stereo unspecified) | 0 | 49* | 2 | 5
O=C(COc1ccccc1)Nc1cnc(-c2ccc(Cl)cc2)nc1 | -8 | 31* | 12 | -3
Cc1ccccc1OCC(=O)N1CCN(S(=O)(=O)c2ccc3c(c2)OCCCO3)CC1 | 9 | 8 | 38* | 22
Cc1sc2nc(-c3cccnc3)nc(NCCCN3CCOCC3)c2c1C | -2 | 33* | 21 | 4
CC(C)C[C@H](NC(=O)C1(c2ccccc2)CCN(C(=O)[C@@H]2Cc3ccccc3CN2)CC1)C(=O)O | -9 | 5 | -13 | -12
COc1ccccc1NC(=O)CSc1nc2ccccc2n1S(=O)(=O)c1cc([N+](=O)[O-])ccc1C | -2 | -50 | -44 | 4
O=C(c1ccccc1)N1CCC(c2ccnc(Nc3ncccn3)n2)C1 (stereo unspecified) | 3 | 4 | 21 | 0
Cc1ccc(OCC2Cn3c(nc4c3c(=O)[nH]c(=O)n4C)O2)cc1C (stereo unspecified) | 1 | 66* | nt | nt
CCOc1ccc(S(=O)(=O)Nc2ccccc2Cc2ccccc2)cc1 | 11 | 15 | 15 | 15
O=C(Nc1cc(S(=O)(=O)N2CCOCC2)ccc1N1CCCC1)c1cc2ccccc2oc1=O | -2 | -7 | -7 | -17
O=C1CN(S(=O)(=O)c2cccc(C(=O)Nc3ccc4oc5ccccc5c4c3)c2)CCN1 | -4 | -11 | -95 | -7
CCCOC(=O)CSc1nc2c(c(-c3ccc(OC)cc3)c1C#N)CCC2 | 9 | 4 | 3 | 0
